Compound activity deposited in PubChem BioAssay by National Center for Advancing Translational Sciences (NCATS).
This is a sample that favours compounds with a hit; in the whole collection about 19% have one here.
HT1080-NT tox = qHTS for induction of synthetic lethality in tumor cells producing 2HG: qHTS for the HT-1080-NT fibrosarcoma cell line | HT-1080-NT fibrosarcoma viability, CellTiter-Glo ATP luminescence, 48 h | Potency, µM (top dose mostly 46.1 µM), actives largely listed as cytotoxic | 1.6% of 360,000 active | AID 686970, 2013;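 further: NT is the 2HG producing partner of a matched IDH1 knockdown line; nearly all actives have a fitted effect of over 55% in size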
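Viability by CellTiter-Glo luminescence after 48 h compound exposure at 37C of HT-1080-NT cells (750/well, RPMI, 5% FBS). % activity scaled between DMSO wells and medium-only wells, then curve-fitted and categorized by curve class.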
DT40 TDP1 no CPT = qHTS for Inhibitors of human tyrosyl-DNA phosphodiesterase 1 (TDP1): qHTS in cells in absence of CPT | Potency, µM (top dose mostly 46.2 µM), most hits filed as inhibitors | DT40 Tdp1-/- hTDP1 cells, no CPT, ATP luminescence, 48 h | 15% of 420,000 active; further: nearly all actives have a fitted effect of over 55% in size
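Compound effects on proliferation are scored in DT40 Tdp1-/-;hTDP1 cells in the absence of CPT. ATP levels (CellTiter-Glo luminescence) are recorded after a ≥48 hr, 37 °C incubation.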
TDP1 cell CPT = qHTS for Inhibitors of human tyrosyl-DNA phosphodiesterase 1 (TDP1): qHTS in cells in presence of CPT; chicken DT40 Tdp1-/-;hTDP1 cells + 20 nM CPT, ATP luminescence, 48 h; AID 686979, 2013; 12% of 420,000 active; Potency, µM (doses to about 46.2 µM), most hits filed as inhibitors; further: nearly all actives have a fitted effect of over 55% in size
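Chicken DT40 Tdp1-/- cells stably complemented with human TDP1 were seeded at 400 cells/well in medium containing 20 nM camptothecin, exposed to pin-transferred compounds, and grown at 37 °C for at least 48 hr. Viability was read as ATP luminescence.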
HT1080 IDH1KD tx = qHTS for induction of synthetic lethality in tumor cells producing 2HG: qHTS for the HT-1080-IDH1KD cell line. HT-1080 IDH1 knockdown viability, ATP luminescence, 48 h. Potency, µM (series often up to 46.1 µM), hits mostly cytotoxic. 2% of 360,000 active
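After a 2 h attachment period, IDH1KD HT-1080 cells took pin-transferred compound for 48 h at 37 °C; ATP-based luminescence after 10 min room-temperature reagent incubation reported viability.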
IL-1B inflam inh = qHTS for Inhibitors of Inflammasome Signaling: IL-1-beta AlphaLISA Primary Screen; THP-1 LPS/ATP IL-1B secretion, AlphaLISA, 16 h; active compounds read low; activity change, % at 57.5 µM; 4.7% of 360,000 active; in the data active means activity change below about -50%; inconclusive means mostly about -30% to -49%
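THP-1 cells pretreated 1 hr with compounds (up to 57.5 uM final), then stimulated with LPS (250 ng/mL final) plus ATP (1.25 mM final); secreted IL-1B measured by AlphaLISA after 16 hr, decreased signal indicating inhibition.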
uPA surface inh = qHTS for Inhibitors of Cell Surface uPA Generation | cell surface uPA generation assay, qHTS | AID 540303, 2011 | 0.31% of 330,000 active | Potency, µM (top dose mostly 38.3 µM), most hits filed as inhibitors; active means well fitted inhibition curve with a large enough effect; inconclusive means small, poorly fitted or top-dose-only effect; inactive means no such curve, though single readings can be large or run the other way; tested in mouse RAW 264.7 cells; further: nearly all actives have a fitted effect of over 55% in size
Of the large screens only hits and unclear results are named; the others gave an inactive call; ! = not active in a repeat. Unless noted, the call rests on the fitted dose curve; in most records, active means well fitted curve in the direction sought with a large enough effect; inconclusive means small, poorly fitted or top-dose-only effect, or another doubt; inactive means no such curve, though single readings can be large; an effect the other way counts as inactive or inconclusive.

OCCNCCc1c[nH]c2ccc(OCc3ccccc3)cc12	HT1080-NT tox inconclusive, DT40 TDP1 no CPT inconclusive
CN(C)C1C(=O)C(C(N)=O)=C(O)C2(O)C(=O)C3=C(O)c4c(O)cccc4C(C)(O)C3C(O)C12 (stereo not given)	DT40 TDP1 no CPT 7.3µM, TDP1 cell CPT 10µM
Cc1cc(C)n(-c2nc3nonc3nc2Nc2cccc(C)c2C)n1	DT40 TDP1 no CPT inconclusive, TDP1 cell CPT inconclusive
CN(C)C1C(=O)C(C(N)=O)=C(O)[C@@]2(O)C(=O)C3=C(O)c4c(O)ccc(Cl)c4[C@](C)(O)C3CC12 (stereo not given in full)	DT40 TDP1 no CPT 18µM, TDP1 cell CPT 16µM (no result: HT1080-NT tox, HT1080 IDH1KD tx, IL-1B inflam inh, uPA surface inh)
CN1CSC(=S)N(C)C1	DT40 TDP1 no CPT 4.6µM, TDP1 cell CPT 6.5µM, IL-1B inflam inh -95
CCOc1ccc(N2C(=O)/C(=C/c3ccc(C)o3)C(=O)NC2=S)cc1	DT40 TDP1 no CPT 26µM, TDP1 cell CPT inconclusive
C=CCN1C(=O)c2ccccc2Sc2ccc(C(=O)N3CCC4(CC3)OCCO4)cc21	DT40 TDP1 no CPT inconclusive, TDP1 cell CPT inconclusive, HT1080 IDH1KD tx inconclusive (no result: uPA surface inh)
CCCOc1ccc(C(=O)Nc2ccc(-c3cc4ccccc4oc3=O)c(C)c2)cc1	DT40 TDP1 no CPT 5.2µM, TDP1 cell CPT 10µM (no result: HT1080-NT tox, HT1080 IDH1KD tx, IL-1B inflam inh, uPA surface inh)
CC(C)N(Cc1nccn1C)C(=O)CCc1nnc(CCCc2ccccc2)o1	DT40 TDP1 no CPT inconclusive
Cc1ccccc1CCNCc1cc2cccc(C)c2[nH]c1=O	DT40 TDP1 no CPT 16µM, TDP1 cell CPT 16µM, IL-1B inflam inh inconclusive
CCC(=Nc1ccc2c(c1)CCC2)c1c(O)n(-c2ccc(OC)cc2)c(=O)[nH]c1=O	DT40 TDP1 no CPT 15µM, TDP1 cell CPT 21µM
CN1CCCC2(CCN(C(=O)Oc3ccccc3)CC2)C1	none (no result: HT1080-NT tox, HT1080 IDH1KD tx, IL-1B inflam inh, uPA surface inh)
COC(=O)C1=C(c2cc3ccccc3o2)C[C@@H]2CC[C@H]1N2C(=O)NCCNC(C)=O	none (no result: DT40 TDP1 no CPT)
COC(=O)c1cn(Cc2ccc(F)cc2)c2ccccc12	TDP1 cell CPT inconclusive, HT1080 IDH1KD tx inconclusive (no result: uPA surface inh)
O=S(=O)(c1ccccc1)N1CCN2CCCC2C1 (stereo not given)	none
COC(=O)C1=C(c2cccc(OC)c2OC)C[C@@H]2CC[C@H]1N2C(=O)N1CCC(C)CC1	DT40 TDP1 no CPT 13µM, TDP1 cell CPT inconclusive
COC(=O)C1=C(c2cccc(OC)c2OC)C[C@@H]2CC[C@H]1N2C(=O)N1CCC(O)CC1	none
CN1C(=O)C(c2ccc([N+](=O)[O-])cc2[N+](=O)[O-])C(=O)N(C)C1=O	none
Cc1cc(S(=O)(=O)NC(C)C)ccc1OCC(=O)N1CCN(Cc2ccc3c(c2)OCO3)CC1	HT1080-NT tox inconclusive, DT40 TDP1 no CPT inconclusive, TDP1 cell CPT 16.4µM, HT1080 IDH1KD tx inconclusive
C/C(=N\N1CCN(C)CC1)c1c(O)[nH]c(=O)[nH]c1=O	none
CN1C2CCC1CC(OC(=O)c1cc(Cl)cc(Cl)c1)C2 (stereo not given)	HT1080-NT tox inconclusive, DT40 TDP1 no CPT inconclusive, TDP1 cell CPT 15µM, HT1080 IDH1KD tx inconclusive
COCc1c(C(=O)N2CCC(c3ccccc3)CC2)cnn1-c1nccc(-c2cc(C)sc2C)n1	DT40 TDP1 no CPT inconclusive (no result: HT1080-NT tox, HT1080 IDH1KD tx, IL-1B inflam inh, uPA surface inh)
CC(C)NS(=O)(=O)c1ccc(OCC(=O)N2CCN(Cc3ccc4c(c3)OCO4)CC2)c(Cl)c1	HT1080-NT tox inconclusive, DT40 TDP1 no CPT 18.4µM, TDP1 cell CPT 16.4µM, HT1080 IDH1KD tx inconclusive (no result: uPA surface inh)
COc1ccc(-n2ncc(C(=O)N3CCN(c4cc(C)ccc4C)CC3)c2C2CCN(C(=O)OC(C)(C)C)CC2)cc1	DT40 TDP1 no CPT 14.6µM, TDP1 cell CPT 20.6µM (no result: HT1080-NT tox, HT1080 IDH1KD tx, IL-1B inflam inh, uPA surface inh)
CC(C)(C)OC(=O)N1CCC(c2c(C(=O)N3CCN(Cc4ccccc4)CC3)cnn2-c2ccc(Cl)cc2)CC1	DT40 TDP1 no CPT 20.6µM, TDP1 cell CPT 25.9µM (no result: HT1080-NT tox, HT1080 IDH1KD tx, IL-1B inflam inh, uPA surface inh)
CCOc1ccc(NC(=O)c2c(O)[nH]c(=O)[nH]c2=O)cc1	DT40 TDP1 no CPT 16µM, TDP1 cell CPT 23µM, uPA surface inh inconclusive
Cc1ccc(S(=O)(=O)c2nnn3c2nc(N2CCC(C(N)=O)CC2)c2cc(Cl)ccc23)cc1C	DT40 TDP1 no CPT 5.2µM, TDP1 cell CPT 21µM (no result: HT1080-NT tox, HT1080 IDH1KD tx, IL-1B inflam inh, uPA surface inh)
N=C1c2ccccc2CN1NC(=O)c1ccc(Cl)cc1	DT40 TDP1 no CPT inconclusive
CCOCCSc1nc2c(c(-c3cccs3)c1C#N)CC/C2=C/c1cccs1	DT40 TDP1 no CPT inconclusive, TDP1 cell CPT inconclusive
Cc1ccc(-n2c(O)c(/C=N/N3CCCCCC3)c(=O)[nH]c2=O)cc1C	none
CC1CCN(C(CC(=O)c2ccccc2)C(=O)c2ccccc2)CC1 (stereo not given)	DT40 TDP1 no CPT 2.1µM, TDP1 cell CPT 2.6µM, HT1080 IDH1KD tx inconclusive, IL-1B inflam inh -67
CC12Nc3ccccc3C(=O)N1Cc1cnnn1-c1ccccc12 (stereo not given)	none (no result: uPA surface inh)
CCOc1cc2c(cc1OCC)-n1cccc1C(c1ccccc1O)NC2 (stereo not given)	HT1080-NT tox inconclusive, DT40 TDP1 no CPT inconclusive, TDP1 cell CPT 23µM, HT1080 IDH1KD tx inconclusive
CCSP1(=S)N=C(N2CCOCC2)C(C#N)=C2CCCN21 (stereo not given)	none
CSCCC(c1nnnn1Cc1ccccc1)N1CCC(n2c(=O)[nH]c3ccccc32)CC1 (stereo not given)	HT1080-NT tox inconclusive, DT40 TDP1 no CPT 1.8µM, TDP1 cell CPT 2.9µM, HT1080 IDH1KD tx inconclusive (no result: uPA surface inh)
C[C@@H]1CN([C@H](C)CO)C(=O)CCCn2cc(nn2)CO[C@H]1CN(C)C(=O)Oc1cccc2ccccc12	none (no result: uPA surface inh)
Cc1cc(C)[n+](Cc2ccccc2)cc1C(N)=O	HT1080-NT tox inconclusive
